Data from publication PMC4336329 (PLoS ONE, 2015).
About 14,000 (4.5%) of roughly 310,000 compounds showed an effect of 50% or more. The effect is printed as a negative number. Only a selection was taken, and strong results are over-represented in it overall.

What follows are molecules tested against human ether-à-go-go-related gene (hERG) potassium channel (human, UniProt Q12809) (assay: primary screen, population patch clamp on CHO cells stably expressing hERG; higher = less effect of the substance).
Chain of human ether-à-go-go-related gene (hERG) potassium channel (Q12809 whole entry, looked up): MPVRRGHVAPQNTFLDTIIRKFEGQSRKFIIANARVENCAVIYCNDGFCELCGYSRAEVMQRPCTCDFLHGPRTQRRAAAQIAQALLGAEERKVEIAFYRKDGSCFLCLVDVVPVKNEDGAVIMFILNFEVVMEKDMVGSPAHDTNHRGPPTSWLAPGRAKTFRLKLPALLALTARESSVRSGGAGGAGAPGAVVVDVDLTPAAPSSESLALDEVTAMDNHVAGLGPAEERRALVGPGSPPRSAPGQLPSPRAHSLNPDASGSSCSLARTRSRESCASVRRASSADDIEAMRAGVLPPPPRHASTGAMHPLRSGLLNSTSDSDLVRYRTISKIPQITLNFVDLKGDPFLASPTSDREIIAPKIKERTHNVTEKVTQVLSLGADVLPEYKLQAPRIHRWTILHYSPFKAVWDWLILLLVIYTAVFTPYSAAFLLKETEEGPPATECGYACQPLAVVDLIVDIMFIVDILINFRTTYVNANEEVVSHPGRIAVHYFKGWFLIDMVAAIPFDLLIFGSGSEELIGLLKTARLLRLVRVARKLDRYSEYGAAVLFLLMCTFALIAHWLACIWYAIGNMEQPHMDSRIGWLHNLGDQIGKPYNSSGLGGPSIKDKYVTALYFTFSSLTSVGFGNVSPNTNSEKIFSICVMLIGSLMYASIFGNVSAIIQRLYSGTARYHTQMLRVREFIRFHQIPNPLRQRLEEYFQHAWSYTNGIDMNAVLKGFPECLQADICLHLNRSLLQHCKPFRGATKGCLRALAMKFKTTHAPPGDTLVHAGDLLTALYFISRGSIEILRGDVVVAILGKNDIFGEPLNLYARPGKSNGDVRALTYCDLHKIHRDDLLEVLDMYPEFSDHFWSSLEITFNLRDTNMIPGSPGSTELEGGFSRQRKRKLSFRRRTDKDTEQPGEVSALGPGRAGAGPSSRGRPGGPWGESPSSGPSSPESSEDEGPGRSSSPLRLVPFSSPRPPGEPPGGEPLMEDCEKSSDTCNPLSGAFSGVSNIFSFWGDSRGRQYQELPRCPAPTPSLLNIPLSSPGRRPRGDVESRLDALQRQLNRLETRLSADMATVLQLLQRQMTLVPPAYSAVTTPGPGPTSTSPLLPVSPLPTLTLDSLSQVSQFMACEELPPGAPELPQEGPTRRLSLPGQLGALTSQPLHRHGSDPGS
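Note: peak tail current of the secondary pulse compared with the same well before compound.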

Row | Compound | hERG current change (%, negative = inhibition) at 10uM [%]
1 | COc1ccc(-c2nn(CCC#N)cc2C(=O)NCc2ccccc2)cc1[N+](=O)[O-] | -59.7
2 | COc1ccc(N2CCN(C(=O)CCc3nc(-c4ccc(C)cc4)no3)CC2)cc1 | -14.1
3 | CC1=C(C(=O)OCC(Cl)(Cl)Cl)N2C(=O)C(NC(=O)Cc3ccccc3)C2SC1 (centres unmarked) | 15.5
4 | COc1ccc2[nH]c(=O)c(CN(CCCN3CCOCC3)C(=O)NCc3ccccc3)cc2c1 | 8.39
5 | N#Cc1nc(-c2ccc(F)cc2)oc1N1CCCCC1 | 8.29
6 | CC1(C)Cc2c(cnn2-c2ccc(F)cc2)C(NC(=O)C2CCC2)C1 (centres unmarked) | -79.2
7 | O=C(CCc1ccccc1)NNC(=O)C1CCCCC1 | -2.12
8 | COc1ccccc1-c1ccc(Nc2ccc(C(=O)N3CCOCC3)cc2)nn1 | -20.1
9 | COc1ccccc1C(=O)NC(=O)COC(=O)c1ccc(Cl)cc1[N+](=O)[O-] | 21.6
10 | COc1ccc(-c2[nH]ncc2CN2C[C@@H]3CCC[C@H]2C3)c(F)c1 | 8.16
11 | CCOc1cccc2sc(N(CCCN(C)C)C(=O)Cc3ccccc3)nc12.Cl | -80.2
12 | Cc1cc(OCC(O)CN2C(C)CCCC2C)ccc1C(C)C (centres unmarked) | -32.4
13 | COc1ccccc1N1CCN(C(=O)CCc2c[nH]c3ccccc23)CC1 | 3.69
14 | COc1ccc2oc(C(=O)NCCC(C)C)c(C)c2c1 | -0.78
15 | O=[N+]([O-])c1nn(-c2ccccc2)[n+]([O-])c1N1CCN(c2ccccc2)CC1 | -0.32
16 | O=C(NCc1ccccn1)c1cccc(NS(=O)(=O)c2ccc(Br)cc2)c1 | -19.8
17 | COc1ccc(N2CCN(C(=O)CNS(=O)(=O)c3ccc(Br)s3)CC2)cc1 | -27.6
18 | CC(=O)Nc1cccc(C(=O)Nc2ccccc2N2CCOCC2)c1 | -0.962
19 | CC1CCN(S(=O)(=O)c2cccc(C(=O)N3CCN(c4ccc(F)cc4)CC3)c2)CC1 | -65.4
20 | Cc1ccc(Cc2nnc(SCC(=O)Nc3c(C)cccc3C)[nH]c2=O)cc1 | -9.17
21 | Cc1nn(-c2ccc(F)cc2)c(C)c1CN1CCN(Cc2ccccc2)C(CCO)C1 (centres unmarked) | -44.2
22 | CCOC(=O)C1CCN(S(=O)(=O)c2ccc(CN3C(=O)c4cccnc4C3=O)cc2)CC1 | -9.61
23 | COc1ccc(OC(C)c2nnc(N)s2)cc1 (centres unmarked) | -71.4

Row | Compound | hERG current change (%, negative = inhibition) at 10uM [%]
24 | CCOc1ccc(C(=O)NC(=S)Nc2cccnc2)cc1[N+](=O)[O-] | -16.1
25 | CCOC(=O)CN1C(=O)/C(=C/c2ccc(Cl)cc2)Oc2ccccc21 | 2.31
26 | CN(C)CCN(C)Cc1ccccc1Sc1cccc2ccccc12.Cl | -65.3
27 | Cc1cc(NC(=O)CSc2ccccn2)no1 | 11.3
28 | COC(=O)c1cn(NC(=O)c2ccc([N+](=O)[O-])cc2Cl)c(=O)c2ccccc12 | -5.68
29 | CCOC(=O)c1c(C)cc(C)n2c1nc1ccccc12 | -38.8
30 | CC(=O)OC1N=C(c2ccccc2)c2cc(Br)ccc2NC1=O (centres unmarked) | -10.2
31 | CCOC(=O)c1c(CN2CCN(CCO)CC2)n(-c2ccccc2)c2cc(Br)c(O)cc12 | -68.2
32 | COc1cccc(N2CCN(Cc3nc4ccccc4c(=O)[nH]3)CC2)c1 | -18.9
33 | COc1ccc(OCC(O)CN(C)C(=O)C(C)Oc2ccccc2)cc1 (centres unmarked) | 6.31
34 | COc1ccc(-c2sc(Nc3ccccc3)n[n+]2-c2ccc(F)cc2)c(OC)c1OC.[Cl-] | -72.2
35 | N#Cc1cc([N+](=O)[O-])ccc1N1CCN(c2ccccc2O)CC1 | -35
36 | Cc1cc(-c2ccc(C)c(S(=O)(=O)NCCCN3CCN(c4ccccc4)CC3)c2)on1 | -33.2
37 | COc1ccc2c(c1OC)C(=O)OC2c1c(O)nc(SC)n(-c2ccccc2)c1=O (centres unmarked) | -2.74
38 | Cc1c2cnn(CC(=O)N3CCC4(CC3)OCCO4)c(=O)c2c(C)n1Cc1ccc(F)cc1 | -7.31
39 | C/C(=N\NC(=O)c1ccc(Cl)cc1)c1ccc(Br)s1 | 2.93
40 | CCCCCn1c(N2CCN(c3cccc(Cl)c3)CC2)nc2c1c(=O)[nH]c(=O)n2C | -29.2
41 | Cc1cccc(N2CCN(C(=O)c3ccncc3)CC2)c1C | -37
42 | COc1ccc2[nH]c(=O)c(CN(Cc3ccccc3)Cc3nnnn3CC3CCCO3)cc2c1 (centres unmarked) | -4.75
43 | O=C1Nc2cc(C(=O)NCCN3CCCCCC3)ccc2S/C1=C\c1ccccc1 | -43.9
44 | COCc1ccc(C(=O)N2CCCC(C(=O)c3cccc(C(F)(F)F)c3)C2)o1 (centres unmarked) | -0.276
45 | CC(C)C(NC(=O)c1ccccc1)C(=O)NC1CCCc2ccccc21 (centres unmarked) | 15
46 | CC(=O)Nc1ccc(S(=O)(=O)NCC2CCC(C(=O)N3CCCCCC3)CC2)cc1 (centres unmarked) | 5.67

Row | Compound | hERG current change (%, negative = inhibition) at 10uM [%]
47 | Cn1c(Cc2ccccc2)nnc1SCC(=O)Nc1ccc2c(c1)OCO2 | 5.64
48 | Cc1ccsc1/C=N/NC(=O)CN1CCN(Cc2ccccc2)CC1 | -8.1
49 | O=C(CSc1nnnn1-c1ccc(O)cc1)Nc1ccc(N2CCOCC2)c(Cl)c1 | -1.58
50 | Cc1cc(NC(=O)CN2C(=O)NC(C)(c3ccccc3)C2=O)no1 (centres unmarked) | -55.5
51 | COc1ccc(C(=S)N2CCN(C)CC2)cc1Br | -9.51
52 | Cc1nn(Cc2ccccc2)c(C)c1/C=N/NC(=O)c1ccncc1 | -46.4
53 | Cc1oc(-c2ccc(Cl)cc2)nc1CN1CCC(C(=O)N2CCN(Cc3ccccc3)CC2)CC1 | -69.1
54 | CCOC(=O)C1(Cc2ccccc2C)CCCN(C(=O)CN2CCCCC2=O)C1 (centres unmarked) | 14.8
55 | COc1ccccc1CNC(=O)CN(C)Cc1ccc(SC)cc1 | -50.8
56 | CCn1nc(C)c(CN2CCN(Cc3ccc(OC)c(C)c3C)C(CCO)C2)c1C (centres unmarked) | -45.8
57 | CC1Cc2ccccc2N1C(=O)c1cc2sccc2n1Cc1ccccc1 (centres unmarked) | 7.64
58 | COc1cc2c(cc1OC)CN(CC(O)c1ccccc1)CC2 (centres unmarked) | 14.4
59 | Fc1ccccc1-c1nc(NCCCN2CCOCC2)c2ccccc2n1 | -45.9
60 | CC(C)(C)[C@]1(O)CCN2C[C@H]3c4ccccc4CCc4cccc(c43)[C@@H]2C1.Cl | -78.3
61 | Cc1cccn2c(=O)c3cc(C(=O)N(C)C)n(C)c3nc12 | 2.7
62 | c1ccc2c(CN3CCCCCCC3)c[nH]c2c1 | -22.4
63 | CCCn1c2ccccc2c2cn[nH]c(=O)c21 | 12
64 | O=C(Cn1ncc2c3ccccc3n(Cc3ccccc3F)c2c1=O)N1CCC2(CC1)OCCO2 | -72.8
65 | CC(=O)O[C@@H]1/C=C/[C@](C)(O)C[C@@H](C)C/C=C/[C@H]2[C@@H]3O[C@]3(C)[C@@H](C)[C@H]3[C@H](Cc4ccccc4)NC(=O)[C@@]312 | 16
66 | COc1cc2[nH]c(=O)n(CCCC(=O)N3CC=C(c4ccccc4)CC3)c(=O)c2cc1OC | -12.9
67 | CC1CC(C)CN(CC(=O)N2CCCc3c2c(=O)oc2ccc(OCc4ccccc4)cc32)C1 (centres unmarked) | -4.71
68 | Cc1ccc(NC(=O)CSc2nnc(CNC(=O)c3ccccc3F)o2)cc1 | 2.03
69 | Br.COC(=O)c1ccc(OCCN2C3=NCCN3c3ccccc32)cc1 | -68.7

Row | Compound | hERG current change (%, negative = inhibition) at 10uM [%]
70 | CC(C)Cc1nc2oc3c(NCC4CCCO4)ncnc3c2c2c1CCC2 (centres unmarked) | -35.8
71 | Cc1c(C)c2ccc(OCC(=O)N3C[C@H]4C[C@@H](C3)c3cccc(=O)n3C4)c(C)c2oc1=O | 1.39
72 | CCc1ccc2c(c1)c1nc(C)sc1n2CC | -5.89
73 | COc1cc(CN2CCN(C(c3ccccc3)c3ccccc3)CC2)cc(OC)c1OC.O=C(O)C(=O)O | -17.2
74 | O=C(N/N=C/c1cn(-c2ccccc2)nc1-c1cccs1)c1ccncc1 | -10.2
75 | Cc1occc1-c1nnc(SCC(=O)NCCc2ccccc2)o1 | -11.5
76 | Cc1sc(NC(=O)c2ccco2)c(CN2CCN(c3ccccc3)CC2)c1C | 7.18
77 | Cc1ccc(C(=O)NCc2ccco2)c(C)c1 | 20.5
78 | O=c1nc2ccccc2c2n1CC(CN1CCN(Cc3ccccc3)CC1)N2 (centres unmarked) | -66.1
79 | CCOc1cc(CNCCc2ccc(S(N)(=O)=O)cc2)ccc1OCC(=O)NC1CCCCC1.Cl | -36.3
80 | O=C1C2CC=CCC2C(=O)N1c1nc2n(n1)C(c1ccccc1)CC(c1ccccc1)N2 (centres unmarked) | -52.6
81 | Cc1ccccc1NC(=O)Cn1nc(C(F)(F)F)cc1C1CC1 | 8.48
82 | CCOC(=O)N1CCC(N2C(=O)c3ccccc3C2Nc2cc(Cl)c(OC)cc2OC)CC1 (centres unmarked) | -45.5
83 | C=CCNC(=S)NNC(=O)c1ccc(OCCCC)cc1 | 10.2
84 | O=S(=O)(NC1CCCCC1)c1ccc(N2CCOCC2)nc1 | -2.81
85 | COC(=O)C1=C(N)Oc2cc(C)n(CCCn3ccnc3)c(=O)c2C1c1ccc(Cl)cc1 (centres unmarked) | -59.8
86 | O=C(O)C(=O)O.c1ccc(-c2ccccc2OCCOCCN2CCNCC2)cc1 | 2.27
87 | COc1ccc(NC(C)=O)cc1NC(=O)CN1CCN(S(=O)(=O)c2ccc(C(C)C)cc2)CC1 | -9.86
88 | C=C(C)CSc1nnc([C@H](CCSC)NC(=O)OC(C)(C)C)o1 | -14.3
89 | Cc1cc(NC(=O)c2cnn3c(C(F)(F)F)cc(-c4ccc(Br)cc4)nc23)no1 | 24.4
